# Results taken from PubChem BioAssay (NCATS).
# Records with an inconclusive call do not appear. Entries that show only a call come without a potency. Calls of active or inactive are those of the source. Unless noted, the call rests on the fitted dose curve; in most records, active means well fitted curve in the direction sought with a large enough effect; inconclusive means small, poorly fitted or top-dose-only effect, or another doubt; inactive means no such curve, though single readings can be large; an effect the other way counts as inactive or inconclusive. *1 amine or outer side, *2 acyl side, *3 side chain or, on linkers, in order; H or OH if unused. Where a SMILES comes first, the peptide text is derived from it. Bridges are numbered along the chain shown (N, C = ends). [ ]: non-standard residue; d: D form. The star is where a group is joined. ξ: configuration not given here. ξhTyr(3S-OH,4S-OH,3'-OSO3H) = NC(C(=O)O)[C@H](O)[C@@H](O)c1ccc(O)c(OS(=O)(=O)O)c1; Orn(4R-OH,5R-OH) = O=C([C@H](C[C@@H](O)[C@@H](O)N[*:3])N[*:1])[*:2]; X2 = CCCCCOc1ccc(-c2cc(-c3ccc(C(=O)*)cc3)no2)cc1; X3 = C[C@H]1CN([*:1])C(C(=O)[*:2])[C@H]1O; ξGln(3R-OH) = NC(=O)C[C@@H](O)C(N)C(=O)O; ξPro(4R-OH) = O=C(O)C1C[C@@H](O)CN1; ξThr(3R) = C[C@@H](O)C(N)C(=O)O
# Tests used:
# [1] = P-glycoprotein substrates identified in KB-8-5-11 adenocarcinoma cell line, qHTS therapeutic library screen (AID 1346987); details: KB-8-5-11 (P-gp overexpressing) viability, CellTiter-Glo, 72 h; series mostly up to 44.5 µM; further: nearly all actives have a fitted effect of over 65% in size
# Method in brief: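 In this qHTS, P-gp-rich KB-8-5-11 cells received library compounds across a concentration range. Viability was quantified by luminescence after 72 h at 37 degree C.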
# [2] = test system: Zika virus NS2B-NS3 protease (linked construct); test: Confirmatory screen NINDS AMC qHTS for Zika virus inhibitors (AID 1347152); details: Purified linked NS2B-NS3, AMC substrate fluorescence; series mostly up to 56.6 µM; further: potency means the concentration at half of the fitted maximal effect; nearly all actives have a fitted effect of over 70% in size
# Method in brief: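 Purified NS2B-NS3 protease with NS2B hydrophilic domain linked to NS3 protease domain by flexible linker, 1 nM final in 10 mM Tris-HCl pH 8.0, 0.01% Tween 20. Compounds preincubated 15 min, room temperature; Bz-Nle-KRR-AMC 10 microM (Km 18.3 µM); 15-min fluorescence change, 4-parameter Hill fit.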
# [3] = target: Peroxisome proliferator-activated receptor alpha (Homo sapiens) (UniProt Q07869); test: qHTS assay for small molecule agonists of the peroxisome proliferator-activated receptor alpha (PPARalpha) signaling pathway (AID 651778); details: PathHunter PPARalpha complementation, chemiluminescence, 6 h; active compounds read high
# Method in brief: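 Chemiluminescence from complemented enzyme reported PPARalpha activation in cells after 6 hr of compound treatment at 37 C. The detection reagent was incubated for 60 min at room temperature, and compounds were scored as agonists.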
# [4] = target: Nuclear receptor ROR-gamma (Homo sapiens) (UniProt P51449); test: qHTS assay for small molecule antagonists of the retinoid-related orphan receptor gamma (ROR-gamma) signaling pathway (AID 651802); details: ROR-gamma antagonist cell reporter assay; series mostly up to 92.2 µM;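 further: CHO cells with doxycycline-induced ROR-gamma expression; luciferase reporter luminescence driven by ROR response element; nearly all actives have a fitted effect of over 60% in size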
# Method in brief: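 Luciferase read-out: ONE-Glo luminescence after 30 min at room temperature, following 16hr doxycycline induction at 37C, 5% CO2 of CHO cells with TET-inducible ROR and RORE-LUC reporter; decreased luminescence = reduced reporter activity.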
# [5] = qHTS assay for small molecule agonists of the antioxidant response element (ARE) signaling pathway measured by Nrf2-dependant transcriptional activity (AID 720636; active means well fitted curve in the direction sought with a large enough effect in the repeat runs; an effect the other way counts as inactive or inconclusive;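 further: HepG2 cells with an ARE-driven luciferase reporter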); details: ARE-luc HepG2, Nrf2 luciferase reporter, 16 h; series mostly up to 92.4 µM
# Method in brief: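 Nrf2-dependent transcription is measured in ARE-luc HepG2 cells: compound is applied for 16 hr at 37 C after a 6 hr attachment period, and luciferase activity is quantified by luminescence using ONE-Glo.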
# [6] = qHTS assay for small molecule antagonists of the retinoid-related orphan receptor gamma (ROR-gamma) signaling pathway - cell viability counter screen (AID 720652; active means well fitted curve in the direction sought with a large enough effect in the repeat runs; an effect the other way counts as inactive or inconclusive;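 further: CHO reporter cells with doxycycline-induced ROR-gamma expression; compound exposure lasted 16 hr before ATP read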); details: RORgamma reporter cell line viability counter screen; series mostly up to 92.2 µM
# Method in brief: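 CHO RORE-LUC/TET-ROR line, 1,000 cells/well, 37 C 5% CO2 5 hr; cpd or DMSO + doxycycline induction, 16 hr. CellTiter-Glo, 30 min RT, luminescence = ATP content.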
# [7] = qHTS assay for small molecule agonists of the antioxidant response element (ARE) signaling pathway measured by Nrf2-dependant transcriptional activity - cell viability counter screen (AID 720653; active means well fitted curve in the direction sought with a large enough effect in the repeat runs; an effect the other way counts as inactive or inconclusive); details: ARE-bla HepG2 viability, CellTiter-Glo ATP luminescence, 16 h; active compounds read low
# Method in brief: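 Cytotoxicity counter screen: intracellular ATP quantified by CellTiter-Glo luminescence in the same ARE-bla HepG2 plates, after 16 h compound exposure and a 2 h beta-lactamase substrate step.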
# [8] = qHTS assay for cell viability of HEK293 cells (AID 743288); details: ATP luminescence (CellTiter-Glo), 18 h, active compounds read low; further: nearly all actives have a fitted effect of over 50% in size
# Method in brief: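 After 18 h compound exposure at 37 C, parental HEK293 cells (2,000/well) are lysed with CellTiter-Glo and luminescence is read following 30 min at room temperature.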
# [9] = qHTS assay for cell viability of the p53RE-bla HCT-116 cell line (AID 743292); details: p53RE-bla HCT-116 viability, ATP luminescence, 16 h; series mostly up to 95 µM; further: nearly all actives have a fitted effect of over 55% in size
# Method in brief: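 ATP-based luminescence, 16 h compound exposure at 37 C, p53RE-bla HCT-116 cells at 4,000/well.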
# Nuclear receptor ROR-gamma (Homo sapiens), sequence (P51449 whole entry, looked up): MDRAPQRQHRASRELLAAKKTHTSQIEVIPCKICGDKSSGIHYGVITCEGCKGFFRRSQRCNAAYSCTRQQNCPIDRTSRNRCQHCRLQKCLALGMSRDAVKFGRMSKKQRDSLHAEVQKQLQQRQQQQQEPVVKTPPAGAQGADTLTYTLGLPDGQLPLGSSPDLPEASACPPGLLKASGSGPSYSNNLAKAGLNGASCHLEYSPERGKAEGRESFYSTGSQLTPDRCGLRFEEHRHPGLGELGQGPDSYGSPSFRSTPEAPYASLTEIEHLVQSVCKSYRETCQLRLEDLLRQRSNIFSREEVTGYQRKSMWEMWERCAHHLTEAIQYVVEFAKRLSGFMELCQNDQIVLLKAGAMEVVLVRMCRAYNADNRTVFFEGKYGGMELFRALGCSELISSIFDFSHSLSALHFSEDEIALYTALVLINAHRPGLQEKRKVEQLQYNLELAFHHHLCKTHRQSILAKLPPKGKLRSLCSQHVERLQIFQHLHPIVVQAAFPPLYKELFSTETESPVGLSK
# Peroxisome proliferator-activated receptor alpha (Homo sapiens), sequence (Q07869 whole entry, looked up): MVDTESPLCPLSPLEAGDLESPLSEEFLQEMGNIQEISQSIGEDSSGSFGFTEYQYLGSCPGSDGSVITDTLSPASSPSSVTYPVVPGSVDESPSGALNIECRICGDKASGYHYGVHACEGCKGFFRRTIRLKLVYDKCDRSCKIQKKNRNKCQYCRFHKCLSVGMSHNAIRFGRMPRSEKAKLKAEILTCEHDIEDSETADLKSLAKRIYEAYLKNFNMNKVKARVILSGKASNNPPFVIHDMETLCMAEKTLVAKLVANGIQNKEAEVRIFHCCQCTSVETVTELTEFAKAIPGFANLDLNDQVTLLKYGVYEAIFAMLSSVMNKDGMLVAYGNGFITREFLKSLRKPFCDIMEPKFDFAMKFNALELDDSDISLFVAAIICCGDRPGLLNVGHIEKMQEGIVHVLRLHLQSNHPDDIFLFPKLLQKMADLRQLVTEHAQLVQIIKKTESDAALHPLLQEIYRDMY
structure (smiles),measurement,setting,value
CCc1cc(CC[C@]2(C3CCCC3)CC(O)=C(Cc3nc4nc(C)cc(C)n4n3)C(=O)O2)cc(CC)n1,Potency,[1],inactive
O=C(NC1Cc2ccccc2N(C[C@@H](O)CO)C1=O)c1cc2cc(Cl)sc2[nH]1 (some centres not stated),Potency,[1],inactive
O=C(/C=C/c1ccc(O)cc1)O[C@H]1[C@H](OC2CCCCC2O)O[C@H](CO)[C@@H](O)[C@@H]1O (some centres not stated),Potency,[1],inactive
CCC(C)C(N)C(=O)NCCN1CCOCC1 (configuration not stated),Potency,[1],inactive
CC(C)=CCC[C@](C)(O[C@@H]1O[C@H](CO)[C@@H](O)[C@H](O)[C@H]1O)[C@H]1CC[C@]2(C)[C@@H]1[C@H](O)CC1[C@@]3(C)CC[C@H](O)C(C)(C)C3[C@@H](O[C@@H]3O[C@H](CO)[C@@H](O)[C@H](O)[C@H]3O[C@@H]3O[C@@H](C)[C@H](O)[C@@H](O)[C@H]3O)C[C@]12C (some centres not stated),outcome,[1],inactive [at 9.29 µM]
C=C(C)[C@@H]1CC[C@]2(C(=O)O)CC[C@]3(C)[C@H](CCC4[C@@]5(C)CCC(=O)C(C)(C)C5C(O)C[C@]43C)C12 (some centres not stated),Potency,[1],inactive
C[C@@H]1O[C@@H](O[C@H]2[C@H](OC(=O)[C@]34CCC(C)(C)C[C@H]3C3=CCC5[C@@]6(C)C[C@@H](O)[C@@H](O)[C@@](C)(CO)C6[C@H](O)C[C@@]5(C)[C@]3(C)CC4)OC[C@H](O)[C@@H]2O)[C@H](O)[C@H](O)[C@H]1O[C@@H]1OC[C@@H](O)[C@H](O[C@H]2O[C@H](C)[C@@H](O)[C@H](O)[C@@H]2O)[C@H]1O (some centres not stated),"activity change, negative = cytotoxicity",[1],2.85% [at 9.29 µM] (inactive)
CC[C@H]1OC(=O)[C@H](C)C(=O)[C@H](C)[C@@H](OC2O[C@H](C)C[C@H](N(C)C)[C@H]2O)[C@@H](C)C[C@@H](C)C(=O)/C=C/[C@]1(C)O (some centres not stated),Potency,[1],inactive
NCCCCN(Cc1nc2ccccc2[nH]1)[C@H]1CCCc2cccnc21,Potency,[1],inactive
Cc1occc1C(=O)n1ccnc1,Potency,[1],inactive
CC1(C)CC[C@]2(C(=O)O[C@@H]3O[C@H](CO)[C@@H](O)[C@H](O)[C@H]3O)[C@H](O)C[C@]3(C)C(=CCC4[C@@]5(C)CC[C@H](O[C@@H]6OC[C@@H](O)[C@H](O)[C@H]6O)[C@@](C)(C(=O)O)C5CC[C@]43C)[C@@H]2C1 (some centres not stated),Potency,[1],inactive
CCC(C)/C=C(C)/C=C/C1=CC2=CC(=O)C(C)(O)C(OC(C)=O)C2CO1 (configuration not stated),Potency,[1],inactive
CC1OC(O[C@H]2CC[C@@]3(C)C(CC[C@]4(C)C3CC=C3C5CC(C)(C)CC[C@]5(C(=O)OC5OC(CO)C(OC6OCC(OC7OCC(O)C(O)C7O)C(O)C6O)C(O)C5O)CC[C@]34C)C2(C)C)C(O)C(O)C1OC1OC(CO)C(O)C(OC2OC(CO)C(O)C(O)C2O)C1O (some centres not stated),outcome,[1],inactive [at 9.29 µM]
C=C1CC/C=C(/C(=O)O)CCC2C1CC2(C)C (configuration not stated),Potency,[1],inactive
C=C1C[C@]23C[C@H]1CC[C@H]2[C@]1(C)CC[C@H](O)[C@@](C)(C(=O)O)[C@H]1[C@@H]3C(=O)O,Potency,[1],inactive
C[C@@H]1CC[C@]2(C(=O)O)CC[C@]3(C)C(=CCC4[C@@]5(C)C[C@@H](O)[C@@H](O)C(C)(C)C5CC[C@]43C)C2[C@]1(C)O (some centres not stated),Potency,[1],inactive
O=C(Nc1ccccc1)Nc1ccc(-c2ccc(C(=O)C3CCCC3C(=O)O)cc2)cc1 (configuration not stated),Potency,[1],inactive
same,Potency,[2],27.8 µM (active)
COc1cc(C(CO)C(OC2OC(CO)C(O)C(O)C2O)c2ccc(O)c(OC)c2)ccc1O (configuration not stated),Potency,[1],inactive
Fc1ccccc1-c1nc2ccn(Cc3ccc(-c4ccc(C(F)(F)F)cc4C(F)(F)F)nn3)cc-2n1,Potency,[1],inactive
COc1cnc(-c2ccc(Cn3c(CC(C)(C)C(=O)O)c(SC(C)(C)C)c4cc(OC[C@@H]5Cc6ccccc6N5C(C)=O)ccc43)cc2)nc1,Potency,[2],12.2 µM (active)
"CCCCCOc1ccc(-c2cc(-c3ccc(C(=O)N[C@H]4C[C@@H](O)[C@@H](O)NC(=O)C5[C@@H](O)[C@@H](C)CN5C(=O)C([C@H](O)CC(N)=O)NC(=O)C([C@H](O)[C@@H](O)c5ccc(O)c(OS(=O)(=O)O)c5)NC(=O)C5C[C@@H](O)CN5C(=O)C([C@@H](C)O)NC4=O)cc3)no2)cc1 (stereo partly drawn) (X2-[Orn(4R-OH,5R-OH)][ξThr(3R)][ξPro(4R-OH)][ξhTyr(3S-OH,4S-OH,3'-OSO3H)][ξGln(3R-OH)][X3]; lactam 1-C)",Potency,[1],inactive
same,Potency,[2],21.5 µM (active)
C=C1C[C@]23C[C@@]1(O)CC[C@H]2[C@@]12C=C[C@H](O)[C@@](C)(C(=O)O1)[C@H]2[C@@H]3C(=O)O,max response,[3],-2.22% (inactive)
same,outcome,[4],inactive
same,outcome,[5],inactive
same,outcome,[6],inactive
same,max response,[7],2.88% (inactive)
same,max response,[8],3.04% (inactive)
same,outcome,[9],inactive
same,Potency,[1],inactive
CN[C@H](CNC(=O)N1CCC[C@@H]([C@@H](OCCNC(=O)OC)c2cccc(Cl)c2)C1)C[C@H]1CCCOC1,Potency,[1],inactive
